Experimental data taken from PubChem BioAssay (NCATS).
Records with an inconclusive call do not appear. Unmarked numbers belong to inactive results. Active and inactive are the calls of the source. The call rests on the fitted dose curve; in most records, active means well fitted cell-killing curve with a large enough effect; inconclusive means small, poorly fitted or top-dose-only effect; inactive means flat fitted curve, though single readings scatter.

assay: Cell Viability - H-4-II-E (AID 543); details: H-4-II-E rat hepatoma viability; series mostly up to 92.2 µM; activity change, negative = cytotoxic: at the top concentration; further: nearly all actives have a fitted effect of over 35% in size
Source text: NIH Chemical Genomics Center [NCGC]
NIH Molecular Libraries Screening Centers Network [MLSCN]
National Institutes of Environmental Health Sciences [NIEHS]
National Toxicology Program [NTP]
We have developed a 1536-well cell-based assay for quantitative high throughput screening (qHTS) against a number of cell lines to determine in vitro cytotoxicity of small molecules. This particular assay uses the H-4-II-E cell line which is derived from rat hepatoma.
NCGC Assay Protocol Summary:
The CellTiter-Glo luminescent cell viability assay (Promega) is a homogeneous method to measure the number of viable cells in culture. The end point readout of this assay is based on quantitation of intracellular ATP, an indicator of metabolic activity, using the luciferase reaction. Luciferase catalyzes the oxidation of beetle Luciferin to oxyluciferin and light in the presence of ATP. The luminescent signal is proportional to amount of ATP present.
Using the CellTiter-Glo luminescent cell viability assay, the amount of cellular ATP was measured in the H-4-II-E cell line with complete culture medium following compound treatment for 40 hours. The assay was performed in opaque white Kalypsys 1536-well plates. In the screen, tamoxifen and doxorubicin were used as positive controls. Library compounds were measured for their ability to cause acute toxicity in the cell line, as reflected by a decrease in intracellular ATP levels, in a concentration-dependent manner. […] AC50 values were determined from concentration-response data modeled with the standard Hill equation.
qHTS protocol fo CellTiter Glo H-4-II-E cellular assay
[Step] [Parameter] [Value] [Description]
1. Reagent; 5 uL; 1500 H-4-II-E cells/well
2. Time; 5 hr; 37 °C incubation
4. Controls; 23 nL; Tamoxifen 0.34 uM to 100 uM & Doxorubicin 0.02 nM to 100 uM
5. Time; 40 hr; 37 °C incubation
6. Reagent; 5 uL; CellTiter Glo reagent
7. Time; 20 min; Room Temperature
8. Detection; Luminescence; Viewlux plate reader
Keywords: cell viability, cytotoxicity, H-4-II-E cell line, luminescence, NTPHTS, NTPHTS_NCGC, NIEHS, EPA, DSSTox, MLSMR, MLSCN, NIH Roadmap, qHTS, NCGC
On the % scale 0 is the no-effect control and ±100 the full control effect; potency means the concentration at half of the fitted maximal effect.

Compound | activity change, negative = cytotoxic [%] | Potency
C=C(C#N)C(=O)OCC | -11.2 | 
Cc1ccc2ccc3cccc4ccc1c2c34 | -16.1 | 
Cc1cc(=O)oc2cc(O)cc(O)c12 | -21 | 
CCCCC(CC)COP(=O)(OCC(CC)CCCC)OCC(CC)CCCC (stereo not given) | -15.6 | 
Nc1ccc(N)c(Cl)c1 | -21.9 | 
COc1cc(-c2ccc(N=C=O)c(OC)c2)ccc1N=C=O | -16.4 | 
O=C(OCC1CO1)C1CCCCC1C(=O)OCC1CO1 (stereo not given) |  | 50.1 µM (active)
Nc1ccccc1O | -27.9 | 
c1cc2c3c(c1)ccc1cccc(c13)C2 | 1.54 | 
N=C1C=CC(=C(c2ccc(N)cc2)c2ccc(N)cc2)C=C1 |  | 31.6 µM (active)
C=C1CC[C@H](O)C/C1=C/C=C1\CCC[C@]2(C)[C@@H]([C@H](C)CCCC(C)C)CC[C@@H]12 |  | 39.8 µM (active)
O=C=Nc1ccc(Cl)c(Cl)c1 |  | 31.6 µM (active)
Cc1ccc(C(=O)O)cc1[N+](=O)[O-] | -2.04 | 
CCCCC(CC)COCCCN (stereo not given) | -14.2 | 
CCCCNCC | -4.63 | 
CC(=O)CC(=O)Nc1ccccc1 | 4.78 | 
O=C(Cl)c1ccc([N+](=O)[O-])cc1 | -3.17 | 
C[Si](C)(C)Cl | -2.86 | 
CCCCCCCCOc1ccc(C(=O)O)cc1 | -7.68 | 
NC(=O)c1ccc([N+](=O)[O-])cc1 | 1.38 | 

Compound | activity change, negative = cytotoxic [%] | Potency
OC1CCCCC1 | -8.93 | 
Brc1cc(Oc2cc(Br)c(Br)c(Br)c2Br)c(Br)c(Br)c1Br | -28.1 | 
Nc1ccc(N=Nc2ccccc2)c(N)c1 | -26.7 | 
CC(CCC(=O)O)(c1ccc(O)cc1)c1ccc(O)cc1 | -1.18 | 
CCC(Cl)CC(Cl)C(Cl)C(Cl)C(Cl)C(C)Cl (stereo not given) | -16.1 | 
c1ccncc1 | -1.53 | 
CCCC(=O)OC(=O)CCC | 0.643 | 
OCC(CBr)(CBr)CBr | -15.3 | 
CCOc1ccc2nc(N)sc2c1 | -14.2 | 
O=[N+]([O-])c1ccccc1Nc1ccccc1 | -7.09 | 
COc1ccc(C(=O)Nc2ccccc2)cc1[N+](=O)[O-] | -22.4 | 
C/C(Cl)=C/CCl | -16.5 | 
Brc1cc(Br)c(Oc2cc(Br)c(Br)cc2Br)cc1Br | -26.6 | 
OCC(CO)(CBr)CBr | -18.2 | 
Cc1c2ccccc2c(C)c2c1ccc1ccccc12 | -14.9 | 
COc1ccc([N+](=O)[O-])cc1N | -7.45 | 
Brc1ccc(-c2ccccc2)cc1 | -4.35 | 
CC(C)OCC1CO1 (stereo not given) | -14.2 | 
O=C(O)c1ccc([N+](=O)[O-])cc1 | -4.21 | 
C=Cc1cccc(C)c1 | -4.57 | 
